# Assay outcomes from PubChem.
# Rows were chosen to be rich in hits. Some 21% of all compounds tested hit in one or more screens of this group.
# Shiga inhibitor: Shiga toxin inhibition; Vero cells, Shiga toxin protein synthesis inhibition reporter; 290,000 compounds, 9.2% hits; inhibition, % at 38.7 µM; in the data active = inhibition mostly above about 28%, no sharp cut-off; inactive = mostly below about 43%; also: 0% is about no effect
# Pf growth 48h: inhibits P. falciparum growth in the first generation, 48 h; 310,000 compounds, 5.9% hits; P. falciparum luciferase growth in erythrocytes, 48 h; Potency, µM (highest dose often 28.7 µM), for the others: top-dose activity change, negative = inhibition, usual class: inhibitors; also: potency is read from the fitted curve at half-maximal effect; % is scaled to controls: 0 for no effect and ±100 for the full control effect
#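 Luciferase-expressing parasites in RBCs, 2% Hct / 0.1% parasitemia final; RPMI 1640 + 0.5% Albumax; 37 C, 5% CO2, one generation; luminescence read-out, lower signal = inhibition.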
# Pf growth 96h: P. falciparum growth inhibition at 96 hour, primary screen for plastid delayed-death inhibitors | Potency, µM (titrated, usually from 28.7 µM), for inactives: at the top dose activity change, negative = inhibition, hits mostly inhibitors | P. falciparum luciferase reporter growth, 96 h | 320,000 compounds, 6.9% hits; also: potency is read from the fitted curve at half-maximal effect; % is scaled to controls: 0 for no effect and ±100 for the full control effect
#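 Cell-based qHTS: luciferase-tagged P. falciparum in erythrocytes (2% hematocrit, 0.05% parasitemia final) incubated with compounds for 96 hours, 37 C, 5% CO2; luciferase detection reagent then added and luminescence measured.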
# CHX counter: counter-screen for Shiga toxin inhibitors: cycloheximide protein synthesis inhibition; max response, %; AID 2314; 300,000 compounds, 12% hits; cell reporter, cycloheximide protein synthesis inhibition counterscreen; in the data active = max response mostly above about 13%, no sharp cut-off; inactive = mostly below about 14%; also: read at 38.3 µM for the half of the compounds with a filed dose; 0% is about no effect
# The depositor's hits bear a star; ? = inconclusive; . = not tested or not shown; [ ] = another dose, or the depositor's remark. Unless noted, calls follow the shape of the dose curve; as a rule, active = well fitted inhibition curve with a large enough effect; inconclusive = small, poorly fitted or top-dose-only effect, or another doubt; inactive = no such curve, though single readings can be large or run the other way.
SMILES,Shiga inhibitor,Pf growth 48h,Pf growth 96h,CHX counter
COc1ccccc1NC(=O)C(C)Sc1nnc2ccccn12 (stereo not drawn),.,-25.8%,6.1%,.
COc1ccc(C(=O)CC(=O)c2ccc(OC)cc2)cc1,33.3,-3.8%,0.0%,25.7*
O=C(O)CCCNC(=O)c1nn(Cc2ccccc2)c(=O)c2ccccc12,17.8,19.1%,-12.9%,-3.6
O=C(NCc1ccco1)c1cc(-c2ccc3c(c2)OCO3)on1,109.4*,176.4%,?,41.7*
C=C1CCN(C(C)C(=O)OCc2cccc(C)c2)S(=O)(=O)c2ccccc21 (stereo not drawn),8.4,.,.,-7.8
O=C(NCCc1c[nH]c2ccccc12)c1ccc(S(=O)(=O)NCc2ccco2)cc1,-2.6,-9.6%,0.0%,16.1*
CC(=O)Nc1ccc(N=NC2C(=O)N(C(N)=S)N=C2C)cc1 (stereo not drawn),40.4,0.6%,?,20.8*
O=C(CSc1ncn[nH]1)Nc1ccc(Cl)c(S(=O)(=O)N2CCOCC2)c1,-2.5,?,-32.9%,-1.9
Cn1ccc(C(=O)N/N=C/c2cccnc2)n1,44.9*,9.1%,-24.0%,18.3*
O=C(CSc1nnc(Cc2ccccc2)o1)Nc1ccccc1,1.7,32.9%,15.2%,17.5
CCn1c(=O)cc(C(F)(F)F)[nH]c1=S,-3.8,?,28.5%,-0.8
O=C(Nc1ccc2ncccc2c1)c1cccc(Br)c1,46.8*,80.5%,-22.4%,38.9*
COc1ccccc1CNC(=O)CCC1N=C2c3ccccc3N=C(SCC(=O)NCC3CCCO3)N2C1=O (stereo not drawn),-3.9,-12.8%,4.15µM*,-0.7
Cc1ccc(-c2nc(N=Nc3ccc(O)cc3)n[nH]2)cc1,104.8*,50.6%,16.8%,48.9*
O=C(NCc1ccco1)c1cccc(S(=O)(=O)N2CCCC2)c1,-3.4,1.7%,?,-2.6
CCNC(=O)NC(=O)C(C)OC(=O)[C@H](C)NS(=O)(=O)c1c(C)c(C)cc(C)c1C (stereo partly drawn),-2.2,29.7%,73.9%,-6.1
Cc1[nH]c2ccccc2c1/C=N/NC(=O)c1ccccc1,51.2*,5.2%,1.5%,41.8*
COc1ccc(-c2nc3ccccc3c(=O)n2O)cc1,6.8,?,?,10.7
CC(C)Cn1cc(C(=O)NC2CCN(Cc3ccccc3)CC2)c2c3ccccc3n(C)c2c1=O,-16.0,2.62µM*,?,-2.0
O=C(NN1C(=O)/C(=C\c2cccnc2)SC1=S)c1ccco1,-4.4,-12.3%,27.3%,7.4
Cc1nc(SCC2(C)CC2(Cl)Cl)n[nH]1 (stereo not drawn),18.5,17.1%,-5.9%,8.4
Cc1nn(C)cc1C(=O)/C=C/c1ccc([N+](=O)[O-])cc1,3.5,13.1µM*,4.65µM*,11.5
Cn1cc(S(=O)(=O)Nc2cccc3ccccc23)c(=O)n(C)c1=O,-7.7,-13.7%,-2.2%,3.1
O=C(NC1CCCCC1)c1cc([N+](=O)[O-])[nH]n1,30.9,16.4%,13.2%,6.5
CCc1ccc(-c2cc(C)no2)cc1S(=O)(=O)N1CCN(C(=O)c2ccco2)CC1,-1.4,?,9.28µM*,8.5
SMILES,Shiga inhibitor,Pf growth 48h,Pf growth 96h,CHX counter
CCSc1cc(N2CC(C)OC(C)C2)nc(-c2ccccc2Cl)n1 (stereo not drawn),-14.7,2.08µM*,.,15.5
O=C(Cn1cnc2cc([N+](=O)[O-])ccc2c1=O)Nc1ccccc1-c1ccccc1,3.7,?,?,-1.9
CC(=O)Nc1ccc(S(=O)(=O)NCC2CCC(C(=O)NC(C)c3ccc4c(c3)OCCO4)CC2)cc1 (stereo not drawn),-10.0,-3.6%,?,-5.9
C/C(=N\NC(=O)C1CCCC1)c1ccc(Cl)c(Cl)c1,40.7,1.3%,250.9%,2.0
CC1=C/C(=N\NC(=S)NCc2ccccc2)CC1,56.3*,?,?,26.3*
COc1cccc2sc(Nc3nnc(-c4cccs4)o3)nc12,73.8*,?,143.6%,21.5*
Cc1ccc(N2C(=O)/C(=C\c3ccco3)SC2=S)cc1,63.9*,?,5.2%,21.4
Cc1c(C(=O)N2CCN(CCc3ccccn3)CC2)oc2ccc(Cl)cc12,-2.2,19.8%,22.3%,7.9
Fc1ccc(-c2nc3ccccc3[nH]2)cc1,115.4*,48.2%,34.9%,35.3*
COc1ccccc1CC(=O)NCc1csc(-c2cccs2)n1,68.0*,97.8%,95.4%,46.6*
O=c1c(Cc2c(F)cccc2Cl)c(O)ccn1CCCN1CCOCC1,1.7,2.7%,68.5%[5.75 µM],12.4
O=C(NCc1ccco1)c1nc(-c2ccc(F)cc2)no1,40.7*,-3.6%,?,8.1
COCCCNC(=O)c1cc(-c2cccnc2)nc2ccc(S(=O)(=O)N3CCCCCC3)cc12,10.3,20.7%,-25.3%,-7.6
COc1ccc(/C=N/NC(=O)Cc2cccs2)cc1,63.8*,90.8%,?,62.5*
O=C(NCCc1ccccc1)C(=O)NCC1OCCN1S(=O)(=O)c1cc(F)ccc1F (stereo not drawn),24.5,20.0%,-13.4%,10.6
CSc1ncccc1C(=O)NCCc1ccccc1F,0.9,32.7%,-24.1%,10.7
CCN(CC)S(=O)(=O)c1cccc(C(=O)NC(C(=O)Nc2nnc(C)s2)C(C)C)c1 (stereo not drawn),-20.6,11.7µM*,.,-1.7
O=C(COc1ccc(Cl)cc1Cl)NCCCn1ccnc1,34.1,6.57µM*,.,8.3
Cc1oc(-c2cccc(F)c2)nc1CN(Cc1ccccc1)C[C@@H]1CCC(=O)N1,-8.3,?,8.28µM*,-1.2
Cc1cc2ncc(S(=O)(=O)c3ccccc3)c(N)n2n1,-11.7,?,?,-2.5
CCNc1nc(NC(C)C)nc(NS(=O)(=O)c2ccc(C)cc2)n1,1.2,-0.3%,337.9%,-2.3
CCc1nnc(SCC(=O)Nc2ccccc2Cl)nc1CC,0.3,13.4%,2.2%,3.1
Cc1[nH]c2ccccc2c1/C=N/NC(=O)c1cc(-c2ccncc2)nc2ccccc12,-15.1,?,6.57µM*,-0.6
O=C(Cc1ccc(S(=O)(=O)N2CCOCC2)s1)Nc1cc(Cl)ccc1Cl,.,13.1µM*,?,.
CCCCCCOc1ccc(/C(C)=N/NC2=NCCN2)cc1[N+](=O)[O-],11.4,?,27.9%,17.5
SMILES,Shiga inhibitor,Pf growth 48h,Pf growth 96h,CHX counter
COc1cc(OC)cc(C(=O)NC(C(=O)N2CCc3ccccc3C2)C(C)C)c1 (stereo not drawn),-6.6,?,?,-3.6
COc1cc(C2CC(=O)c3c(O)cc(O)cc3O2)ccc1O (stereo not drawn),-9.6,-4.8%,?,-1.1
O=C(c1ccco1)N1CCN(c2nc(C(F)(F)F)nc3c2nnn3Cc2ccccc2)CC1,17.2,9.28µM*,.,5.2
Cc1cc(NC(=O)CSc2ccc3nnc(-c4ccccc4)n3n2)no1,10.1,2.62µM*,13.1%,0.7
COC(=O)[C@@H]1CC[C@H](C)[C@@H](c2ccc(C)cc2)N1C(=O)c1ccc(/C=N/OCC[C@@H]2C=C[C@H](OC(C)=O)[C@@H](COC(C)=O)O2)cc1,-12.9,?,10.4µM*,-1.9
NCc1ccccc1,18.9,30.7%,39.8%,-3.4
CN1CCC2(CC1)Nc1nc(SCc3ccc(Cl)cc3)nn1C1=C2CN(C)CC1,-7.6,3.29µM*,-10.2%,-8.9
COc1ccc(C(=O)NC(=S)Nc2ccc3oc(=O)ccc3c2)cc1,30.6,8.6%,34.2%,0.1
